Reference: PubChem BioAssay AID1345085 (National Center for Advancing Translational Sciences (NCATS), 2018)
Results filed as inconclusive are left out. Where a call stands in place of a potency, no number is given. Calls of active or inactive are those of the source. Calls follow the shape of the dose curve; as a rule, active = well fitted cell-killing curve with a large enough effect; inconclusive = small, poorly fitted or top-dose-only effect, or effect the other way; inactive = no such curve, though single readings can be large or run the other way.
Also: nearly all actives have a fitted effect of over 55% in size.
Potency is read from the fitted curve at half-maximal effect.

The compounds below were run on C33A (assay: Confirmatory qHTS for gynecologic anti-cancer compounds from libraries of approved drugs and bioactive compounds). Details: gynecologic cancer cell panel viability, ATPlite luminescence, 48 h; series mostly up to 57.6 µM.
Procedure, shortened: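 Seeding 1,000 cells per well preceded overnight (16 h) attachment, after which 48 h drug treatment across 57.5 uM–0.977 nM (11 points) was applied. Remaining cellular ATP, detected by ATPlite luminescence, defined IC50.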
For `Cn1cc(-c2ccc3ncc(Cc4ccc5ncccc5c4)n3n2)cn1`, the Potency was “inactive”.
With `CCN(CC)CCCC(C)Nc1ccnc2cc(Cl)ccc12` (stereo unspecified) the Potency was “inactive”.
`C#C[C@]1(O)CC[C@H]2[C@@H]3CCC4=CC(=O)CC[C@@H]4[C@H]3CC[C@@]21CC` was tested, and the Potency was “inactive”.
With `Nc1ccc(-c2ccc3ncc4ccc(=O)n(-c5cccc(C(F)(F)F)c5)c4c3c2)cn1` the Potency was 0.172 µM (active).
In the case of `NC(=O)c1ccc2nc(-c3ccc(Oc4ccc(Cl)cc4)cc3)[nH]c2c1`, the Potency is reported as “inactive”.
For `COc1cc2nccc(Oc3ccc(NC(=O)C4(C(=O)Nc5ccc(F)cc5)CC4)cc3)c2cc1OC`, the Potency was 15.3 µM (active).
`O=c1c2ccccc2nc2n1CCc1c-2[nH]c2ccccc12` was tested, and the Potency was “inactive”.
In the case of `Cc1cc(C2CCCCC2)n(O)c(=O)c1`, the Potency is reported as 7.03 µM (active).
For `CCc1nc(C(N)=O)c(Nc2ccc(N3CCC(N4CCN(C)CC4)CC3)c(OC)c2)nc1NC1CCOCC1`, the Potency was “inactive”.
With `CN(c1nccc(=O)[nH]1)C1CCN(c2nc3ccccc3n2Cc2ccc(F)cc2)CC1` the Potency was “inactive”.
For `Cn1c(=O)c(-c2c(Cl)cccc2Cl)cc2cnc(Nc3cccc(C(=O)O)c3)nc21`, the Potency was 5.44 µM (active).
`CCN(CC)CCCC(C)Nc1c2ccc(Cl)cc2nc2ccc(OC)cc12` (stereo unspecified) was tested, and the Potency was 24.3 µM (active).
`COc1cc(Nc2c(C#N)cnc3cc(OCCCN4CCN(C)CC4)c(OC)cc23)c(Cl)cc1Cl` was tested, and the Potency was 27.3 µM (active).
`COCCOc1nc(-c2ccc(Cl)c(Cl)c2)n(-c2ccc(NC(=O)CCl)cc2)n1` was tested, and the Potency was 4.32 µM (active).
`C=CC(=O)Nc1cc2c(Nc3ccc(F)c(Cl)c3)ncnc2cc1OCCCN1CCOCC1` was tested, and the Potency was 24.3 µM (active).
For `COc1cc2c(NC3CCN(C(C)C)CC3)nc(C3CCCCC3)nc2cc1OCCCN1CCCC1`, the Potency was 15.3 µM (active).
In the case of `COc1cc2c(Oc3ccc(-c4cnc(Nc5ccc(F)cc5)n(C)c4=O)cc3F)ccnc2cc1OCCCN1CCOCC1`, the Potency is reported as “inactive”.
`CN(C)c1ccc(-c2nc3ncc(Cl)c(N4CCN(CC(=O)Nc5nccs5)CC4)c3[nH]2)cc1` was tested, and the Potency was “inactive”.
In the case of `CN(C)c1ccc2nc3ccc(=[N+](C)C)cc-3sc2c1`, the Potency is reported as 21.7 µM (active).
`CCN[C@H]1C[C@H](C)S(=O)(=O)c2sc(S(N)(=O)=O)cc21` was tested, and the Potency was “inactive”.
`CC(=O)c1cnc2ccc(-c3cc(Cl)c(O)c(Cl)c3)nc2c1NC1CCC(CN(C)C)CC1` (stereo unspecified) was tested, and the Potency was 1.4 µM (active).
In the case of `O=C(O)c1ccc(Nc2ncc3c(n2)-c2ccc(Cl)cc2C(c2c(F)cccc2F)=NC3)cc1`, the Potency is reported as “inactive”.
For `CCCCc1oc2ccccc2c1C(=O)c1cc(I)c(OCCN(CC)CC)c(I)c1`, the Potency was 70.8 µM (active).
With `O=C(CCCCCCNC(=O)c1cnc(N(c2ccccc2)c2ccccc2)nc1)NO` the Potency was 10.9 µM (active).
For `CC(=O)OC12COC1CC(O)C1(C)C(=O)C(O)C3=C(C)C(OC(=O)C(O)C(NC(=O)OC(C)(C)C)c4ccccc4)CC(O)(C(OC(=O)c4ccccc4)C21)C3(C)C` (stereo unspecified), the Potency was “inactive”.
For `COc1cc(Nc2ncc3c(n2)-c2ccc(Cl)cc2C(c2c(F)cccc2OC)=NC3)ccc1C(=O)O`, the Potency was “inactive”.
`Cc1ccccc1C(OCCN(C)C)c1ccccc1` (stereo unspecified) was tested, and the Potency was “inactive”.
For `O=C(NOC[C@H](O)CO)c1ccc(F)c(F)c1Nc1ccc(I)cc1F`, the Potency was “inactive”.
In the case of `CCCCN(CCCC)C(=O)CN1C[C@H](c2ccc3c(c2)OCO3)[C@@H](C(=O)O)[C@@H]1c1ccc(OC)cc1`, the Potency is reported as “inactive”.
`Cc1ccn(-c2ccc(-c3ncco3)cc2)c(=O)c1-c1ccc2nc(N)ncc2c1` was tested, and the Potency was “inactive”.
`Cn1cnc2c(F)c(Nc3ccc(Br)cc3Cl)c(C(=O)NOCCO)cc21` was tested, and the Potency was “inactive”.
